Laboratory results reported in PubChem BioAssay (NCATS).
A number with no mark means an inactive call. Records with an inconclusive call do not appear. Entries that show only a call come without a potency. Active and inactive are the calls of the source. Unless noted, the call rests on the fitted dose curve; in most records, active means well fitted curve in the direction sought with a large enough effect; inconclusive means small, poorly fitted or top-dose-only effect, or another doubt; inactive means no such curve, though single readings can be large; an effect the other way counts as inactive or inconclusive.

Experiments:
[1] = target: Lysosomal acid glucosylceramidase (Homo sapiens) (UniProt P04062); experiment: Glucocerebrosidase-p2 (AID 348; in the data active means potency below about 10 µM; further: potency means the concentration at half of the fitted maximal effect); settings: purified GBA, blue fluorogenic substrate, 40 min
Chain of Lysosomal acid glucosylceramidase (Homo sapiens) (P04062 whole entry, looked up): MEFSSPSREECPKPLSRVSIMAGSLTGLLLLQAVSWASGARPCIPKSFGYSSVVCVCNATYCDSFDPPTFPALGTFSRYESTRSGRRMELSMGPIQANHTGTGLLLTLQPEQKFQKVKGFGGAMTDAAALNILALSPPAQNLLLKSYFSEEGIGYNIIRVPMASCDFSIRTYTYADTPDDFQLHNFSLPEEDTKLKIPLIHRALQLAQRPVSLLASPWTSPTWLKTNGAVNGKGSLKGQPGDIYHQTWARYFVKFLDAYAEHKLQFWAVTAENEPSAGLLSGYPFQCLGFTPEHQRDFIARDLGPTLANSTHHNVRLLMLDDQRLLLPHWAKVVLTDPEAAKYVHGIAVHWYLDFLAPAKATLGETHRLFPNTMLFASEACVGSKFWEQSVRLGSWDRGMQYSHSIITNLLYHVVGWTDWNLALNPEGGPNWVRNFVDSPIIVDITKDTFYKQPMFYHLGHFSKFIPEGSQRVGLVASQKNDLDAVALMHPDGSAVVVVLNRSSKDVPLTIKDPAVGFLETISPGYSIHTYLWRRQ
Outline: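 Normal human glucocerebrosidase (0.2 nM) with blue fluorogenic substrate (80 uM final) in citrate/phosphate pH 5.9 with 10mM sodium taurocholate, 0.01% tween-20; 40 min RT, NaOH/glycine stop; fluorescence Ex 365/Em 440; AC50 from a titration from 0.6 nM upwards.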

[2] = AP1 Signaling Pathway (AID 357; active means well fitted curve in either direction with a large enough effect, not every such curve was filed as active;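 further: ME-180 reporter cells stimulated with EGF at its EC50 level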); settings: ME-180 AP-1-bla reporter, EGF-induced, beta-lactamase ratio, 5 h; at 7.69 µM (top of the series) unless noted
Outline: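 Beta-lactamase reporter under AP-1 response element, ME-180 background. Stimulus: EC50 EGF. Compound exposure 5 h, 37 °C. Detection: CCF4, 2.5 h RT, 460/530 nm. Values: AC50 from titration.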

[3] = NFAT Signaling Pathway (AID 444; active means well fitted curve in either direction with a large enough effect, not every such curve was filed as active;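 further: carbachol stimulus at about its EC50 of 1 µM final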); settings: Jurkat NFAT-bla M1, carbachol, beta-lactamase ratio, 5 h; at 7.69 µM (top of the series) unless noted
Outline: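 Read-out: CCF4 FRET ratio (460 nm/530 nm) after 1 h RT dye loading, used for %activity and AC50 from titration series. Cells: Jurkat NFAT-β-lactamase/M1 line, treated with compound plus 1 uM carbachol for 5 h, 37 °C.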

[4] = Stat Signaling Pathway (AID 446; active means well fitted curve in either direction with a large enough effect, not every such curve was filed as active;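 further: ME-180 cervical cancer cells given 40 pM IL-6 alongside compound; SIE-controlled beta-lactamase reporter measured as 460/530 nm FRET emission ratio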); settings: ME-180 (cervical carcinoma) SIE beta-lactamase reporter, IL-6 stimulated, 5 h; at 7.69 µM (top of the series) unless noted
Outline: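 Compound effects on IL-6-induced STAT reporter activity were measured in ME-180 cells. After overnight culture, cells were co-treated with 40 pM IL-6 for 5 hrs before beta-lactamase substrate loading at room temperature.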

[5] = target: Glucocorticoid receptor (Homo sapiens) (UniProt P04150); experiment: GR-GFP Redistribution (AID 450;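 active means compounds whose dose series gives a full or clear partial fitted curve of increased nuclear translocation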; further: potency means the concentration at half of the fitted maximal effect); settings: U2OS GR-GFP nuclear translocation, laser cytometry, 2 h
Chain of Glucocorticoid receptor (Homo sapiens) (P04150 whole entry, looked up, the tested form may be a part): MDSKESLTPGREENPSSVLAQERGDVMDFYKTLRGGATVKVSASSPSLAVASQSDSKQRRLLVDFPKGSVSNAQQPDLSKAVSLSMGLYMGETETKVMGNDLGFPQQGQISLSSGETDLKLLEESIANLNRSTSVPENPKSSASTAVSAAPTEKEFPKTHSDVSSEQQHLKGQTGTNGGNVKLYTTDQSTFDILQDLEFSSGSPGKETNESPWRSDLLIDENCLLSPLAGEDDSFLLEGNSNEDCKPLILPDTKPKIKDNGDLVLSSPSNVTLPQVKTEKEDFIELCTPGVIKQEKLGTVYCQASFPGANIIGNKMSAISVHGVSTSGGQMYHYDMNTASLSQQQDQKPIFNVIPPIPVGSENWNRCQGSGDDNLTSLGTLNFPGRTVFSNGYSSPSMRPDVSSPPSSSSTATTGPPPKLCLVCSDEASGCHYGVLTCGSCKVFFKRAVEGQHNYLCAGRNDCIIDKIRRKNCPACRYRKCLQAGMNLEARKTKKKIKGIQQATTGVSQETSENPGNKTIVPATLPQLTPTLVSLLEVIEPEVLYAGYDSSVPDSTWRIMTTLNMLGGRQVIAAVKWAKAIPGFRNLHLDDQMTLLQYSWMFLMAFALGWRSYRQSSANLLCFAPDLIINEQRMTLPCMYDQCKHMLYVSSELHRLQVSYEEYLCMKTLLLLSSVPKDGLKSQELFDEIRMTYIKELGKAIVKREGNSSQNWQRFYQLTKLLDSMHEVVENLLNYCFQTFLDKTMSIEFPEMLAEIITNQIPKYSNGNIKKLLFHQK

[6] = target: Mitogen-activated protein kinase 10 (Mus musculus) (UniProt Q61831); experiment: JNK3 AlphaScreen Assay (AID 530; active means well fitted curve in either direction with a large enough effect, not every such curve was filed as active;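 further: kinase came from lysate of stimulated human HepG2 cells; signal reports phosphorylation of biotinylated GST-cJun 1-79 at Ser73 with 10 µM ATP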); settings: JNK3 lysate, c-Jun phosphorylation; series mostly up to 57.1 µM
Outline: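 qHTS titrations with 15 min compound pre-incubation before adding ATP (10 uM final). Read-out: AlphaScreen of Ser73-phosphorylated biotin-GST-cJun using HepG2 lysate JNK3 activated by IL-1β and TNFα.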

[7] = target: 3',5'-cyclic-AMP phosphodiesterase 4B (Homo sapiens) (UniProt Q07343); experiment: qHTS Assay for Inhibitors of PDE-IV (AID 607; active means well fitted activation curve with a large enough effect in the main read-out, with a control signal flat, not every such curve was filed as active); settings: HEK293 ACTOne CNG channel cells, membrane potential fluorescence; series mostly up to 22.9 µM
Chain of 3',5'-cyclic-AMP phosphodiesterase 4B (Homo sapiens) (Q07343 whole entry, looked up): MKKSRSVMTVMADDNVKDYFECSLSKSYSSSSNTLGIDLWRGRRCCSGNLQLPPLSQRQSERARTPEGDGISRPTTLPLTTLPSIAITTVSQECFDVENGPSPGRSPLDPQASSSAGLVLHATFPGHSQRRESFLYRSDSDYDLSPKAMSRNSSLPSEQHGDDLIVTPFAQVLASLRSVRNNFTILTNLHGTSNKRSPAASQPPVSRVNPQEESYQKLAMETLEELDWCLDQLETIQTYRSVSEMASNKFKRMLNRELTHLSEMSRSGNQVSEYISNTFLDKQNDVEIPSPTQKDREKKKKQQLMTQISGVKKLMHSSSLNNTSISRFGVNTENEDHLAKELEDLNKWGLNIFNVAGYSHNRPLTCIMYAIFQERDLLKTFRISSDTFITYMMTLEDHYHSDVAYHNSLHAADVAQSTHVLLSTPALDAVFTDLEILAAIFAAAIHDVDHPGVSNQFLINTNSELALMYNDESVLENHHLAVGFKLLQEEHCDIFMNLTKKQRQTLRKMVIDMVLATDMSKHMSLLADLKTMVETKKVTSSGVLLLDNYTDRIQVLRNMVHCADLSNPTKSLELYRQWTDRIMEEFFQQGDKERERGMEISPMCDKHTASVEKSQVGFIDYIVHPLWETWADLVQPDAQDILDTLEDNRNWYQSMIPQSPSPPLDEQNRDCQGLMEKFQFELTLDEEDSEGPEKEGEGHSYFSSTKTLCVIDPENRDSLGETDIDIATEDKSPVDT
Outline: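 ACTOne HEK293 cells carry a modified cAMP-gated CNG channel and express endogenous PDE4; plated 1000 cells/well, compounds up to 22.9 uM final. Membrane-potential dye fluorescence (ex 535/em 590) was read; parental cells received 10 uM forskolin + 100 uM RO 20-1724.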

[8] = target: Dual specificity protein kinase CLK4 (Homo sapiens) (UniProt Q9HAZ1); experiment: qHTS Assay for Inhibitors of CDC-like Kinase 4 (Kinase-Glo Assay) (AID 1770); settings: recombinant Clk4, Kinase-Glo ATP depletion luminescence; series mostly up to 66.7 µM; further: nearly all actives have a fitted effect of over 65% in size; further: potency means the concentration at half of the fitted maximal effect
Chain of Dual specificity protein kinase CLK4 (Homo sapiens) (Q9HAZ1 whole entry, looked up): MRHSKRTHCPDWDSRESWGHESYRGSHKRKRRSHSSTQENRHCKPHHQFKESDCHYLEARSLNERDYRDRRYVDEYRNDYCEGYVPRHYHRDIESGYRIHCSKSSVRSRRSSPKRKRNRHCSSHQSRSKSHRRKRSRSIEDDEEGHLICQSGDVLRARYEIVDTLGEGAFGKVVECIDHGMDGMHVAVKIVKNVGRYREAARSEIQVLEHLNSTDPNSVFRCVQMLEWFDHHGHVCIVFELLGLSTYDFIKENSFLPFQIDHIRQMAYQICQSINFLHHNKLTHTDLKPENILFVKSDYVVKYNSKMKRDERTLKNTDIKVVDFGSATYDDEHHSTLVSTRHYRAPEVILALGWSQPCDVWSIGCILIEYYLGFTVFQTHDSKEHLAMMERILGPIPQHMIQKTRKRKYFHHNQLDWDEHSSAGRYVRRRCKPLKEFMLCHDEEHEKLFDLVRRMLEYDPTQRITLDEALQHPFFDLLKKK
Outline: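 Luminescent ATP-depletion read-out (Kinase-Glo) after 4.5 h room-temperature reaction of Clk4 (25 nM final) with RS peptide (100 uM) and ATP (1 uM), pH 7.5 Tris buffer with MgCl2 and DTT.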

[9] = target: Dual specificity protein kinase CLK4 (Homo sapiens) (UniProt Q9HAZ1); experiment: qHTS Assay for Inhibitors of CDC-like Kinase 4 (ADP-Glo Assay) (AID 1771); settings: recombinant CLK4, ADP-Glo luminescence; series mostly up to 80 µM; further: nearly all actives have a fitted effect of over 70% in size; further: potency means the concentration at half of the fitted maximal effect
Outline: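 ADP production was read by ADP-Glo luminescence after residual ATP depletion, following 1 h room-temperature reaction of 25 nM Clk4, 1 uM ATP and 100 uM RS peptide with MgCl2, EGTA, DTT and Triton X-100.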

[10] = target: Dual specificity protein kinase CLK4 (Homo sapiens) (UniProt Q9HAZ1); experiment: qHTS Assay for Inhibitors of CDC-like Kinase 4 (ADP-FP Assay) (AID 1795); settings: Transcreener ADP fluorescence polarization; series mostly up to 50 µM; further: nearly all actives have a fitted effect of over 60% in size; further: potency means the concentration at half of the fitted maximal effect;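 on activity change, negative = inhibition: recombinant human CLK4 phosphorylating RS repeat peptide at 1 µM ATP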
Outline: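 Kinase activity was measured as ADP production using Transcreener orange tracer (4 nM) and ADP antibody (1 ug/mL) fluorescence polarization, with ADP calculated from a calibration curve. The 1 h reaction contained 6.25 nM Clk4, 1 uM ATP and 100 uM RS peptide at pH 7.5 with Mg2+.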

[11] = target: Ubiquitin carboxyl-terminal hydrolase 1 (Homo sapiens) (UniProt O94782); experiment: Inhibitors of USP1/UAF1: Pilot qHTS (AID 504865); settings: purified USP1/UAF1, Ub-rhodamine cleavage fluorescence; series mostly up to 54.9 µM;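 further: rhodamine fluorescence freed from ubiquitin-rhodamine substrate followed over time; top concentration of the series differs between compounds; nearly all actives have a fitted effect of over 35% in size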
Chain of Ubiquitin carboxyl-terminal hydrolase 1 (Homo sapiens) (O94782 whole entry, looked up): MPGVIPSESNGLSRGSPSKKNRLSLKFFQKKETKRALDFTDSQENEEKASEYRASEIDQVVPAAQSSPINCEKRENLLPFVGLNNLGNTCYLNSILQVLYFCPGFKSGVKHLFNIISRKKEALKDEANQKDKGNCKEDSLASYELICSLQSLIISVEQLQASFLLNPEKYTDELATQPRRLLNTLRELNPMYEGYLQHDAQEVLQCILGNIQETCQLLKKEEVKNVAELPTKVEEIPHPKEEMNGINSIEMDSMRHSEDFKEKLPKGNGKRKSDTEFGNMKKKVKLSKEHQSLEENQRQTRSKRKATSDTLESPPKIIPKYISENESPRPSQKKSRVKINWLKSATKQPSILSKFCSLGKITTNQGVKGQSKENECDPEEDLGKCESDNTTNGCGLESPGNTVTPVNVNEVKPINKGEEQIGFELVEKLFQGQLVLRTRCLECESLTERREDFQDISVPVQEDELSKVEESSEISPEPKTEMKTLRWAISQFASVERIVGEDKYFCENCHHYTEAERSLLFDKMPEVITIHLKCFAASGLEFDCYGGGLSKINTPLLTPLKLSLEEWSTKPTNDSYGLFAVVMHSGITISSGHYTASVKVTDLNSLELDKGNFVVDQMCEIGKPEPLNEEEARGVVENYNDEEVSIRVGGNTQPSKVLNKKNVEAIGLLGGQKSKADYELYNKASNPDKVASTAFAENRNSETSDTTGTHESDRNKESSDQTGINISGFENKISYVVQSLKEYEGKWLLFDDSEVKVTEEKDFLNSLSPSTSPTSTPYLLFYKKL
Outline: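 Deubiquitinase activity followed as kinetic rhodamine fluorescence release from 150 nM Ub-Rho. 1 nM USP1/UAF1 with compound, after 15 min room-temperature preincubation, in HEPES pH 7.8 buffer containing TCEP, EDTA, BSA and Tween-20.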

[12] = Primary qHTS for small molecule stabilizers of the endoplasmic reticulum resident proteome: Secreted ER Calcium Modulated Protein (SERCaMP) assay (AID 1508630); settings: SH-SY5Y GLuc-SERCaMP (Gaussia luciferase released on ER calcium loss) secretion, thapsigargin, luminescence; series mostly up to 38.4 µM
Outline: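 The SH-SY5Y reporter protocol was run at 3 concentrations up to 38.3 uM (primary) or 11 concentrations (follow-up): 16 h compound, 100 nM thapsigargin for 4 h, then extracellular luciferase luminescence.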

[13] = target: Glucocorticoid receptor (Homo sapiens) (UniProt P04150); experiment: GR-EFC Redistribution (AID 451; calls by dose curve; further: potency means the concentration at half of the fitted maximal effect); settings: CHO-K1 GR-EFC translocation, beta-gal luminescence, 2 h
Outline: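 Translocation of GR-ED fusion to nuclear EA restores b-gal, read by luminescence after 1 h room-temperature detection. Engineered CHO-K1 biosensor cells, 1,000/well, exposed 2 h at 37 C to titrations up to 46 uM final.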

[14] = target: Cytochrome P450 3A4 (Homo sapiens) (UniProt P08684); experiment: qHTS Assay for Activators of Cytochrome P450 3A4 (AID 885); settings: recombinant CYP3A4, Luciferin-PPXE luminescence, 60 min; series mostly up to 57.1 µM; further: nearly all actives have a fitted effect of over 65% in size
Chain of Cytochrome P450 3A4 (Homo sapiens) (P08684 whole entry, looked up): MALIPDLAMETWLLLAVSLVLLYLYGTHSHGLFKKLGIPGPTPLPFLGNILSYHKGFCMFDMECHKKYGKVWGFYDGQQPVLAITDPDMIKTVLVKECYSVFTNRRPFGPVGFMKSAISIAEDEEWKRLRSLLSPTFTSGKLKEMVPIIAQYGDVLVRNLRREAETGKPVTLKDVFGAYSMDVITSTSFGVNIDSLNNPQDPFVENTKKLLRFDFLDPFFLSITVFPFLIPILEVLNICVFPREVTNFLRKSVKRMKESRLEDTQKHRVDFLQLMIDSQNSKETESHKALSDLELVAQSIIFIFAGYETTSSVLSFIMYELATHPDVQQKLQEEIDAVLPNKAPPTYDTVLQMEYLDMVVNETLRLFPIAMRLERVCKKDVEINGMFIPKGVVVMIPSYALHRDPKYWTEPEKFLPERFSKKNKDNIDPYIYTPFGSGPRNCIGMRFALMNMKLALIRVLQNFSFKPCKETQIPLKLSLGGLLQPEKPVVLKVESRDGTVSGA
Outline: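 CYP3A4 activity: Luciferin-PPXE O-dealkylation, 25uM substrate, 200mM KPO4, RT throughout. Read-out is luciferase luminescence; higher values reflect activation.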

For `CCNc1ncc2nc(-c3cc(F)cc(F)c3)c(=O)n(C3CC3)c2n1`, the Potency [1] was > 11.4 µM, the activity change, negative = inhibition [2] was 29.9% and the activity change, negative = inhibition [3] was 23.3%. The activity, negative = inhibition [4] was 28.9%, the Potency [5] was > 9.22 µM and the Potency [6] was “inactive”. The Potency [7] was “inactive”, the Potency [8] was “inactive” and the Potency [9] was “inactive”. The Potency [10] was “inactive”, the Potency [11] was “inactive” and the outcome [12] was “inactive”.
With `Cn1c(=O)c(-c2cc(F)cc(F)c2)nc2cnc(Nc3ccccc3)nc21` the Potency [1] was > 11.4 µM, the activity change, negative = inhibition [2] was -3.31% and the activity change, negative = inhibition [3] was 6.94%. For the same compound, the activity, negative = inhibition [4] was 4.13%, the Potency [5] was > 9.22 µM and the Potency [13] was > 46 µM. For the same compound, the Potency [6] was “inactive”, the Potency [7] was “inactive” and the Potency [8] was “inactive”. The Potency [9] was “inactive”, the Potency [10] was “inactive” and the outcome [12] was “inactive”.
For `COCCn1c(=O)c(-c2ccccc2)nc2cnc(N3CCOCC3)nc21`, the Potency [1] was > 11.4 µM, the activity change, negative = inhibition [2] was -10.7% and the activity change, negative = inhibition [3] was 18.3%. For the same compound, the activity, negative = inhibition [4] was -4.75%, the Potency [5] was > 9.22 µM and the Potency [13] was > 46 µM. For the same compound, the Potency [6] was “inactive”, the Potency [7] was “inactive” and the Potency [8] was “inactive”. The Potency [9] was “inactive”, the Potency [10] was “inactive” and the Potency [11] was “inactive”. The outcome [12] was “inactive”.
For `COc1ncc2nc(-c3ccc(Cl)cc3)c(=O)n(C)c2n1`, the Potency [1] was > 11.4 µM, the activity change, negative = inhibition [2] was -10.2% and the activity change, negative = inhibition [3] was 8.73%. For the same compound, the activity, negative = inhibition [4] was 1.71%, the Potency [5] was > 9.22 µM and the Potency [13] was > 46 µM. The Potency [6] was “inactive”, the Potency [7] was “inactive” and the Potency [14] was “inactive”. For the same compound, the Potency [8] was “inactive”, the Potency [9] was “inactive” and the Potency [10] was “inactive”. The Potency [11] was “inactive” and the outcome [12] was “inactive”.
For `COc1ncc2nc(-c3ccc(F)cc3)c(=O)n(Cc3cccs3)c2n1`, the Potency [1] was > 11.4 µM, the activity change, negative = inhibition [2] was -5.24% and the activity change, negative = inhibition [3] was -1.45%. For the same compound, the activity, negative = inhibition [4] was -28.5%, the Potency [5] was > 9.22 µM and the Potency [13] was > 46 µM. The Potency [6] was “inactive”, the Potency [7] was “inactive” and the Potency [8] was “inactive”. For the same compound, the Potency [9] was “inactive”, the Potency [10] was “inactive” and the Potency [11] was “inactive”. The outcome [12] was “inactive”.
For `COc1ncc2nc(C)c(=O)n(Cc3ccc(F)cc3)c2n1`, the Potency [1] was > 11.4 µM, the activity change, negative = inhibition [2] was -12.3% and the activity change, negative = inhibition [3] was -2.65%. For the same compound, the activity, negative = inhibition [4] was -17.5%, the Potency [5] was > 9.22 µM and the Potency [13] was > 46 µM. The Potency [6] was “inactive”, the Potency [7] was “inactive” and the Potency [8] was “inactive”. For the same compound, the Potency [9] was “inactive”, the Potency [10] was “inactive” and the Potency [11] was “inactive”. For the same compound, the outcome [12] was “inactive”.
With `COc1ccc(Oc2ncc3ncc(=O)n(-c4ccc(OC)cc4)c3n2)cc1` the Potency [1] was > 11.4 µM, the activity change, negative = inhibition [2] was -24.9% and the activity change, negative = inhibition [3] was -12.3%. For the same compound, the activity, negative = inhibition [4] was -13.9%, the Potency [5] was > 9.22 µM and the Potency [13] was > 46 µM. The Potency [6] was “inactive”, the Potency [7] was “inactive” and the Potency [8] was 2.82 µM (active). The Potency [9] was 2 µM (active), the Potency [10] was 4.47 µM (active) and the Potency [11] was “inactive”. For the same compound, the outcome [12] was “inactive”.
